ULK1 primary = blocks human autophagy kinase ULK1; O75385; AlphaScreen Atg13 phosphorylation by ULK1, luminescence; inhibition, % at 5.96 µM; hit rate 1.9% among 30,000; AID 1259251; in the data active = inhibition above about 43%;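 also: 0% = median of compound wells and 100% = no enzyme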
Target sequence (O75385 whole entry, looked up): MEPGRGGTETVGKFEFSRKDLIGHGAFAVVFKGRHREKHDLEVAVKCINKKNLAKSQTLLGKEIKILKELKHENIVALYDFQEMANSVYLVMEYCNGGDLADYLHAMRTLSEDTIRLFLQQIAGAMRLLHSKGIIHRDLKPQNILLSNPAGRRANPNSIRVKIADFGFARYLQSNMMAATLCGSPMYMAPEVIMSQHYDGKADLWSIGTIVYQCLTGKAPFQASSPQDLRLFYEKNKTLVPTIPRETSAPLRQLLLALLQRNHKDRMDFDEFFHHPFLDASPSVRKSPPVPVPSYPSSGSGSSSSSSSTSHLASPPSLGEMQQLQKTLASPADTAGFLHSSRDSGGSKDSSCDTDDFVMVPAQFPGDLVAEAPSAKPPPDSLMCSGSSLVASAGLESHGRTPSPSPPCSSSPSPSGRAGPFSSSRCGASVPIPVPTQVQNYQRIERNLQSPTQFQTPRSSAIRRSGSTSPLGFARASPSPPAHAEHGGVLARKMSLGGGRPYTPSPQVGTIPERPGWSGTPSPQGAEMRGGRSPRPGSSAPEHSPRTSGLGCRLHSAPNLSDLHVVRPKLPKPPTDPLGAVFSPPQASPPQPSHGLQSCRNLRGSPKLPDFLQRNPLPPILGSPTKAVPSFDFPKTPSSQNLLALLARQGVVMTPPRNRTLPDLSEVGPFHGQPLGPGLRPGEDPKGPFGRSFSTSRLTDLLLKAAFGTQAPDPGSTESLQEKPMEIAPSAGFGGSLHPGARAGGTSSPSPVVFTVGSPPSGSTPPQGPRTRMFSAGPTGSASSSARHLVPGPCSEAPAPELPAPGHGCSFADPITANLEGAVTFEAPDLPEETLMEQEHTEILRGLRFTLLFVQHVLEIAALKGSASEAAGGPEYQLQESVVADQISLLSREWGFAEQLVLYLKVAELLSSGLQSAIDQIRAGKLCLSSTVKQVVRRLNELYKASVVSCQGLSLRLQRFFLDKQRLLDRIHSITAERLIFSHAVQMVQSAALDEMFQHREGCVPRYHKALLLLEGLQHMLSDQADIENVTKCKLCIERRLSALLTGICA
ASK1 inh = inhibitors of human ASK1 kinase. AlphaScreen MKK6 phosphorylation by ASK1, luminescence. AID 1159602. inhibition, % at 7.44 µM. hit rate 0.99% among 22,000. Q99683; in the data active = inhibition above about 35%;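 also: 0% = median of compound wells and 100% = no enzyme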
The depositor's hits bear a star; · = no result given. Rows were chosen to be rich in hits. Some 2.5% of all compounds tested hit in one or more screens of this group.

SMILES	ULK1 primary	ASK1 inh
Cc1ncn(-c2ccc(Nc3nccc(-c4ccc(NS(C)(=O)=O)cc4)n3)cc2)n1	57*	6
CC(C)n1cnc2c(Nc3ccc(N4CCOCC4)cc3)nc(Nc3nccc4ccccc34)nc21	27	3
COc1ccc(Nc2nccc(-c3cncc(N4CCOCC4)c3)n2)cc1OC	47*	21
Nc1nccc(Nc2ccnc(Nc3ccc(N4CCOCC4)cc3)c2)n1	43*	17
O=C1CCCN1CCCNc1nc(Nc2ccncc2)nc2nc[nH]c12	55*	-11
O=C(Nc1ccc(N2CCOCC2)cc1)c1ccnc(Nc2ccncc2)c1	49*	-22
CC(C)CNC(=O)C(=O)NCc1ccncc1	-6	·
CCN(CC)c1nc(NCCc2ccc(OC)cc2)nc(Oc2ccccc2)n1	2	-23
Cc1ncn(-c2ccc(N(CC3CC3)c3ncc4cccc(-c5cnn(CC6CC6)c5)c4n3)cc2)n1	99*	-6
c1cncc(CNc2nc(NCc3cccnc3)c3[nH]cnc3n2)c1	16	13
Oc1ccc(CCNc2nc(Nc3ccccc3)nc3nc[nH]c23)cc1	36	-26
NC(=O)c1ccccc1Nc1cc(NC(=O)Cc2ccc(F)c(F)c2)ncc1C(F)(F)F	19	-21
Cn1c(Nc2nc(NCCO)c3ncn(CCN4CCCC4=O)c3n2)nc2ccccc21	73*	2
COc1cc2nc(Nc3cc(OC)c(OC)c(OC)c3)nc(NC3CC3)c2cc1OC	-5	15
CC(C)n1cnc2c(NCc3nc4ccccc4[nH]3)nc(Nc3ccc4ncccc4c3)nc21	45*	2
CCCNc1nc(-c2cccc(C(C)=O)c2)nc2c1ncn2-c1ccsc1	0	-6
O=C(NC1CC1)c1cncc(-c2csc3ccccc23)c1	4	-5
O=C(c1cccc(-n2ncc3cc(Nc4ccccc4Cl)ccc32)c1)N1CCC(O)CC1	-49	13
CC(=O)Nc1ccc(Nc2nc(NC3CCC(O)CC3)nc3c2ncn3C(C)C)cc1 (stereo not drawn)	62*	9
O=C(Nc1ccc2c(c1)OCO2)c1cccc(Nc2ccc(-n3ccnc3)cc2)c1	3	-5
CCCNc1nc(Nc2cccc(N(C)C)c2)nc2nc[nH]c12	18	21
Cc1nc(-c2ccccc2F)cc(N2CCN(c3ccccn3)CC2)n1	1	·
CN(C)CCOc1cc(-c2ccnc(N)n2)c(F)cc1NC(=O)C1COc2ccccc2C1 (stereo not drawn)	10	5
COc1ccc2c(c1)CC(C(=O)Nc1ccccc1C(N)=O)CO2 (stereo not drawn)	5	2
CNC(=O)c1ccccc1Nc1cc(Nc2ccc(C(=O)N3CC[C@H](O)C3)cc2OC)ncc1C(F)(F)F	88*	8
SMILES	ULK1 primary	ASK1 inh
CCCCCCCCCCCCOS(=O)(=O)O	19	·
Cn1ccc(-c2ccccc2Nc2ccnc(Nc3ccc(N4CCOCC4)cc3)c2)n1	-4	19
O=C(Nc1ccc(N2CCOCC2)cc1)c1cc(N2CCc3ccccc3C2)nc2ccccc12	50*	0
CC(=O)Nc1ccc(NC(=O)c2csc(NCc3cccnc3)n2)cc1	29	6
COc1cnc(Nc2ccc(N3CCOCC3)cc2)nc1-c1ccc(S(C)(=O)=O)cc1	46*	16
CC(=O)Nc1ccc(Nc2nc(-c3ccc(N4CCOCC4)nc3)ncc2C)cc1	59*	-3
Cc1cnc(Nc2ccc(-n3ccnc3)cc2)nc1NCCO	50*	-8
Nc1nc(Nc2ccc3ncccc3c2)nc2c1ncn2-c1ccccc1	19	8
Nc1cc(Cl)c(S(N)(=O)=O)cc1S(N)(=O)=O	-8	·
Cn1cc(-c2ccccc2NC(=O)c2ccccc2)cn1	1	·
COc1nc(NCCO)nc(-c2ccc(C(N)=O)cc2)n1	1	5
CCOc1ccc(Nc2cc(-n3cnc(Nc4ccccc4)n3)c(F)cn2)cc1	7	-1
CC1CN(c2ncn(-c3ccc(Nc4ncc5ccc(-c6cnn(C)c6)c(Cl)c5n4)cc3)n2)CC(C)O1 (stereo not drawn)	53*	6
c1ccc(Nc2ccnc(-c3csc4ccccc34)n2)cc1	-17	-7
CC(=O)Nc1ccc(/C=C2/SC(=O)NC2=O)cc1	2	·
Cc1cc(C)cc(S(=O)(=O)Nc2ccc(-c3ccc(N4CCCCC4)nn3)cc2)c1	6	·
CCC(=O)/C=C/n1c(=S)oc2ccccc21	48*	·
OCCNc1nc(Nc2ccc(-n3ccnc3)cc2)nc2c1ncn2C1CCCCC1	21	2
COc1cnc(Nc2ccc(N3CCOCC3)cc2)nc1Nc1ccccc1C(N)=O	85*	-83
Cn1cnnc1-c1ccc(Nc2nccc(-c3cncc(N4CCOCC4)c3)n2)cc1	58*	7
N#Cc1cc(-c2ccnc(Nc3ccc(-c4nn[nH]n4)cc3)n2)ccc1N1CCC(O)CC1	75*	-31
O=S(=O)(c1ccc(Nc2nccc(-c3ccccc3)n2)cc1)N1CCCC1	4	0
CC(=O)c1ccc(Nc2nccc(-c3ccccc3)n2)cc1	-4	11
OCC1CCCN1c1nc(Nc2ccccc2)c2ncn(-c3ccsc3)c2n1 (stereo not drawn)	2	2
O=C(NCCCN1CCOCC1)c1ccc(-n2ncc3cc(Nc4ccccc4Cl)ccc32)cc1	-30	4
